Measured values reported in PubChem BioAssay AID493240 (Broad Institute, 2011).
Screen size: about 1,300 compounds; about 270 (21%) were called active. These entries were drawn from the full list. Entries with a potency or affinity are not part of this list. Unmarked numbers belong to inactive results. No rule for the calls is given here.

Assay: cytotoxicity in parental SK-MEL-5 melanoma cells – cell-based, CellTiter-Glo, cherry-picked, set 3, orthogonal assay for MITF inhibitor project, dose response (AID 493240)
Conditions: SK-MEL-5 viability, ATP luminescence (CellTiter-Glo), 24 h; series mostly up to 35 µM; activity change, negative = viability loss: at the top concentration

Row | SMILES | activity change, negative = viability loss
1 | Cc1cc(C(=O)CSc2nnc3ccccn23)c(C)n1-c1ccccc1 | -10.6%
2 | O=C(Nc1cnc2ccccn2c1=O)c1ccc(F)cc1 | -6.16%
3 | O=C(Cc1ccc2c(c1)OCO2)NN=Cc1ccc([N+](=O)[O-])o1 | -42.9%
4 | CC1(C(=O)N/N=C/c2ccc([N+](=O)[O-])o2)CC1(Br)Br (stereo not given) | -26.3%
5 | Cc1ccc(NCC(=O)N/N=C\c2ccc([N+](=O)[O-])o2)cc1 | -19.5%
6 | Cc1ccc(NC(=O)CCC(=O)N/N=C/c2ccc([N+](=O)[O-])o2)cc1C | -18.4%
7 | CCCCn1c(=O)[nH]c(=O)c2c1nc(Cn1ncc(Cl)c(Cl)c1=O)n2CCC | -22.5%
8 | O=c1c(Cl)c(Cl)cnn1-c1ccccc1 | 9.14%
9 | CC(=O)OCCCNc1cc(Sc2ccc(Cl)cc2)c2nonc2c1[N+](=O)[O-] | -20.4%
10 | Cc1ccccc1OCc1nc2c3cnn(C)c3ncn2n1 | -14.4%
11 | c1cnc(SCCOc2ccc3c(c2)CCC3)nc1 | -7.47%
12 | CCn1nccc1C(=O)Nc1ccc(C)c(C)c1 | -20.2%
13 | Cc1ccc(NC(=O)c2cnc3ccccc3n2)cc1C | -2.28%
14 | ClC1(Cl)CC1CSc1nnc(-c2ccncc2)o1 (stereo not given) | -9.13%
15 | O=C(Nc1ccc2nc3n(c(=O)c2c1)CCCCC3)c1cc([N+](=O)[O-])ccc1F | -9.63%
16 | CC1CCN(CC2C(=O)O[C@@H]3C[C@@]4(C)CCC[C@H](C)C4=C[C@H]23)CC(C)(C)C1 (stereo not given in full) | 11.1%
17 | COc1cc(C(=O)N/N=C(\c2ccccc2)c2ccccn2)cc(OC)c1OC | -31.3%
18 | O=C(NCc1ccc2c(c1)OCO2)c1cc(=O)[nH]c2ccccc12 | 6.22%
19 | COc1ccc(N(Cc2cc(=O)[nH]c3ccccc23)C(=O)CCl)cc1 | -30.3%
20 | CCC(=O)OCCNc1cc(Sc2nccn2C)c2nonc2c1[N+](=O)[O-] | -33.1%
21 | O=C1c2ccccc2C(=O)N1CCSc1ccccc1 | -4.55%
22 | CN(c1ccc2nc3ccccc3c(=O)n2n1)C1CCCCC1 | -39.1%
23 | Cc1ccc(NC(=O)c2cc(-c3cccs3)on2)cc1 | 2.76%

Row | SMILES | activity change, negative = viability loss
24 | O=C(CCl)Nc1cn(-c2ccccc2)nc1-c1ccccc1 | -17.3%
25 | Cc1ccc2oc(C(Cl)(Cl)Cl)cc(=O)c2c1 | -6.41%
26 | O=C(CCl)N1c2ccccc2CCc2ccccc21 | -16.3%
27 | Cc1ccc(NC(=O)/C=C/c2ccc([N+](=O)[O-])s2)c(C)c1 | 18.1%
28 | CCCOc1ccc(C(=O)C(CN2CCCC2)c2ccccc2)cc1 (stereo not given) | -40%
29 | CCSC1(SCC)N=C(N)C2(C#N)C(c3ccc(F)cc3)C12C#N (stereo not given) | -37.1%
30 | O=C(CCCc1ccccc1)Nc1cccc(C(=O)O)c1 | -5.13%
31 | O=C(CSCc1c(F)cccc1F)Nc1ccccc1 | 2.98%
32 | CSc1nc(N)n2nc(-c3ccc(Cl)cc3)cc2n1 | -3.88%
33 | N#C/C(=C\C=C\c1ccccc1[N+](=O)[O-])C(=O)NC1CCCCC1 | -38.9%
34 | CN(C)c1nc(-c2ccccn2)nnc1-c1ccccc1 | -10.7%
35 | CCOc1cc(/C=C\[N+](=O)[O-])ccc1OCC(=O)N1CCOCC1 | -19.4%
36 | CS(=O)(=O)c1ccc2nc(NC(=O)c3ccccc3Br)sc2c1 | -3.07%
37 | COc1ccc(-n2ncc3c(N4CCCCC4)ncnc32)cc1 | -42.2%
38 | CN(C)c1cc[n+](CC(=O)c2ccc(-c3ccccc3)cc2)cc1 | -43.2%
39 | COc1cccc(NC(=O)c2cnn(-c3ccccc3)c2C)c1 | -15.4%
40 | CN1CCN(CCCOc2ccc(-c3ccccc3)cc2)CC1 | -25.3%
41 | O=C(CCl)N1N=C(c2ccco2)CC1c1cccs1 (stereo not given) | -17.2%
42 | CC(C)(C)OC(=O)N1CCN(C(=O)c2nc[nH]c2C(=O)N2CCN(c3ccccc3)CC2)CC1 | -30.5%
43 | COCC(C)Nc1ncnc2c1cnn2-c1ccc(Cl)cc1 (stereo not given) | -19.2%
44 | CC1CCCC(C)N1CCCNC(=O)c1cc2c(s1)-c1ccccc1OC2 (stereo not given) | -37.3%
45 | C=CCn1c(C)cc(C(=O)CN2C(=O)c3ccccc3S2(=O)=O)c1C | 11%
46 | N#C/C(=C\c1c[nH]c2ccccc12)C(=O)NC1CC1 | 7.49%

Row | SMILES | activity change, negative = viability loss
47 | COc1cccc(N2CCN(C(=O)c3ccc(CS(=O)c4ccccc4Cl)o3)CC2)c1 (stereo not given) | -4.04%
48 | C=C1C(=O)C2=CC1CCC(=O)C1(C)CCC(OC(C)=O)C(C)(C)C1CC2O (stereo not given) | -28.8%
49 | O=C(CCCc1ccccc1)N1CCN(C2CCCCC2)CC1 | 7.11%
50 | NC(=O)c1ccccc1NC(=O)/C=C/c1cccc(Cl)c1 | 11.7%
51 | CC(C)C(=O)Nc1ccc2nn(-c3ccc(F)cc3)nc2c1 | -0.986%
52 | Cc1cc(/C(N)=N/OC(=O)c2ccc(Cl)cc2)no1 | -18.9%
53 | COc1ccccc1OCCN1CSC(=S)N(C)C1 | -15.7%
54 | CC(=O)CSc1ccc(-c2nc3cc(C)c(C)cc3[nH]2)cn1 | -37.4%
55 | Cc1[nH]n(-c2ccccc2)c(=O)c1N=Nc1cccc(C(=O)O)c1 | -11.8%
56 | CCOc1ccc(/C=C2\SC(=S)N(CCC(=O)O)C2=O)cc1 | 0.219%
57 | CC(=O)c1cccc(NC(=O)/C=C/c2ccc([N+](=O)[O-])s2)c1 | -10.7%
58 | COc1ccccc1-c1nc(-c2ccc(C)nc2OC)no1 | -15.3%
59 | COc1ccccc1-c1nnc(-c2ccc(C)cc2)o1 | -16.4%
60 | O=C(O)c1ccc(N/N=C/c2ccc(OC(=O)c3cccc(Cl)c3)cc2)cc1 | -5.62%
61 | CCC(=O)N1CCN(c2ccc(Cl)cc2NC(=O)c2ccc([N+](=O)[O-])o2)CC1 | -1.93%
62 | CC(C)C(=O)N1CCN(c2ccc(NC(=O)c3ccc([N+](=O)[O-])o3)cc2Cl)CC1 | -41.7%
63 | O=C(Nc1ccccc1N1CCOCC1)c1ccc([N+](=O)[O-])o1 | -14.6%
64 | CN1CCN(c2ccc(NC(=O)c3ccc([N+](=O)[O-])o3)cc2Cl)CC1 | -18%
65 | CCCC(=O)N1CCN(c2ccc(NC(=O)c3ccc([N+](=O)[O-])o3)cc2Cl)CC1 | -25.5%
66 | Cc1cccc(NC(=O)c2ccc([N+](=O)[O-])o2)c1C | -14.7%
67 | CCn1c(=O)c([N+](=O)[O-])c(Cl)c2ccccc21 | -28.7%
68 | CC(=O)N/C(N)=N/c1nc(=O)c2ccccc2s1 | -6.17%
69 | COc1ccc(C(=O)/C=C(\C)Nc2ccc3c(c2)OCO3)cc1 | -19.4%

Row | SMILES | activity change, negative = viability loss
70 | Clc1nccnc1N/N=C/c1ccc(Br)cc1 | -42.9%
71 | COc1cc(/C=C/C(=O)N2CCC=CC2=O)cc(OC)c1OC | -45.6%
72 | CCOc1cc(NC(=O)CCl)c(OCC)cc1NC(=O)CCl | -12.5%
73 | CC(=O)Nc1cccc(-c2nnc(-c3ccccc3)o2)c1 | -2.04%
74 | O=C(O)CSCC(=O)Nc1ccc(C2CCCCC2)cc1 | -2.59%
75 | Cc1ccc(C(=O)Nc2cnc3ccccc3c2)cc1 | -22.4%
76 | O=C(CCl)Nc1cccc(Oc2ccccc2)c1 | -21.8%
77 | Cc1c(C#N)c(NC(=O)CCl)n(Cc2ccccc2)c1C | -7.66%
78 | O=[N+]([O-])c1cc(S(=O)(=O)N2CCCCCC2)ccc1F | -40.5%
79 | O=C(N/N=C/c1cc(Cl)ccc1O)c1ccncc1 | -18%
80 | O=C(COC(=O)c1ccc[nH]c1=O)Nc1ccc(N2CCCCC2)cc1 | -0.334%
81 | CN=c1scc(-c2ccccc2F)n1/N=C/c1ccc[nH]1 | -39.1%
82 | Cc1ccc(COc2ccc(C)nc2[N+](=O)[O-])cc1 | 9.27%
83 | O=C(Cn1ncc(Cl)c(Cl)c1=O)Nc1ccc2c(c1)OCO2 | -31.9%
84 | O=[N+]([O-])c1cccc(/C=N/Nc2ncc(Br)cn2)c1 | 15.2%
85 | O=C(c1ccc(S(=O)(=O)Cc2ccccc2Cl)c([N+](=O)[O-])c1)N1CCN(c2ccccn2)CC1 | -6.1%
86 | CC(C)C(=O)NC(c1ccco1)c1ccc2cccnc2c1O (stereo not given) | -29%
87 | COc1cc(SC)ccc1C(=O)Nc1ccc(Br)cn1 | -19.1%
88 | COc1cc(SC)ccc1C(=O)Nc1ncc(C)s1 | -21.3%
89 | COc1cc2c(cc1O)C(SC)=NC(C)(C)C2 | -14%
90 | O=[N+]([O-])c1ccccc1OCCCOc1cccc2cccnc12 | -2.19%
91 | O=[N+]([O-])c1cc(CN2CCN(c3ccccc3)CC2)c(O)c2ncccc12 | -37.8%
92 | CC(=O)Nc1ccc2c(c1)ncn2-c1ccccc1 | -4.41%

Row | SMILES | activity change, negative = viability loss
93 | CSCCNC(=O)c1ccc2nc(Cc3ccccc3F)oc2c1 | -0.854%
94 | N#C/C(=C\c1ccc(OCc2ccc(C(=O)O)cc2)cc1)C(=O)N1CCOCC1 | -22.2%
95 | Cc1ccc(-c2cc3onc(-c4ccccc4)c3c(=O)n2C)cc1 | -21.7%
96 | CN(Cc1ccccc1)C1=CC(=[N+]2CCCC2)CC(C)(C)C1 | -27%
97 | N/C(=N\OC(=O)c1cccc(F)c1)c1cccc([N+](=O)[O-])c1 | 10.3%
98 | COc1ccc(C(=O)NCC(=O)c2ccccc2)cc1 | -8.5%
99 | O=C(N/N=C/C=C/c1ccccc1)c1ccccn1 | 0.498%
100 | COc1cc2c(cc1OC)C(SC)=NC1(CCCC1)C2 | -16.4%
101 | O=C(c1ccccc1)c1cc(Cl)ccc1N1C(=O)C=CC1=O | -2.49%
102 | COc1ccc(/C=N/Nc2cc(C)nc(-n3nc(C)cc3C)n2)c(OC)c1 | -35.9%
103 | CC(=O)Oc1c(C(=O)c2nnc(C)o2)c(=O)n(Cc2ccccc2)c2ccccc12 | 7.5%
104 | CN(C)CCCN(C(=O)c1ccc(Cl)s1)c1nc2cc3c(cc2s1)OCO3 | -22.2%
105 | Cc1ccc2nc(NC(=O)CCCC(=O)O)sc2c1 | -17.3%
106 | Cc1c(C#N)c(NC(=O)CCl)n(Cc2ccc(F)cc2)c1C | -24.8%
107 | COc1ccccc1OCC(=O)N/N=C/C=C/c1ccc([N+](=O)[O-])o1 | -12.1%
108 | CCOc1ccccc1NC(=O)C(=O)N/N=C/c1cc(Br)ccc1O | -7.65%
109 | CC(C)(C)C(=O)Nc1cc2nn(-c3ccccc3)nc2cc1Cl | -22%
110 | CCOc1ccc2nc(NC3=NC(c4ccc(OC)cc4)CC(=O)N3)nc(C)c2c1 (stereo not given) | -27.7%
111 | Cc1ccc(C(=O)c2cccc(N)c2)cc1C | -8.05%
112 | Cc1nc2ccccn2c1C(=O)N/N=C/c1ccc([N+](=O)[O-])o1 | -28.7%
113 | CC1=NC(=O)C(N=Nc2cccc(C(=O)O)c2)N1c1ccccc1 (stereo not given) | 7.48%
114 | CC(Oc1ccc(F)cc1)C(=O)Nc1nc(-c2ccccn2)cs1 (stereo not given) | -22%
115 | O=C(CCNc1ccccc1)c1ccc2c(c1)OCO2 | 5.44%
